Data from PubChem BioAssay (NCI).
The panel holds about 83,000 compounds, 20% with a hit somewhere; the sample as a whole holds those more often.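 Note: values are percent growth. 100 is the growth of untreated cells, values between 100 and 0 indicate rising inhibition; between -100 and 0 indicates cell death.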 Calls of active or inactive are those of the source. How the source made its calls: active means growth percent below 10; inactive means the rest.

Assays:
Assay in all cases: NCI-60 one-dose screen, 48 h (100 = growth as untreated, 0 = no growth, -100 = all killed)
Conditions in all cases: 10 µM unless noted
BT-549 breast = test system: BT-549 breast
MDA-MB-435 melanoma = test system: MDA-MB-435 melanoma
SW-620 colon = test system: SW-620 colon
MCF7 breast = test system: MCF7 breast
HCT-116 colon = test system: HCT-116 colon
HCC-2998 colon = test system: HCC-2998 colon
KM12 colon = test system: KM12 colon

Measured: growth

CCOC(=O)/C(=C/c1c(-c2ccccc2)[nH]c2ccccc12)C(=O)c1ccc(Cl)cc1
inactive: BT-549 breast 64.7% | SW-620 colon 45.4% | MCF7 breast 28.4% | HCT-116 colon 14% | HCC-2998 colon 67.1% | KM12 colon 18.6%
active: MDA-MB-435 melanoma 9.31%

CCSc1ccc(C2C(Br)C(=O)N2c2cc(OC)c(OC)c(OC)c2)cc1 (configuration not stated)
inactive: BT-549 breast 13.8% | SW-620 colon 23% | MCF7 breast 13.2% | HCC-2998 colon 31.7% | KM12 colon 17%
active: MDA-MB-435 melanoma -1.6% | HCT-116 colon 4.7%

C=C(C)[C@@H]1CC[C@]2(C(=O)OCCCC[P+](c3ccccc3)(c3ccccc3)c3ccccc3)CC[C@]3(C)[C@H](CC[C@@H]4[C@@]5(C)CC[C@H](OC(=O)C(Cl)Cl)C(C)(C)[C@@H]5CC[C@]43C)[C@@H]12
active: BT-549 breast -71.6% | MDA-MB-435 melanoma -62.3% | SW-620 colon 0.909% | MCF7 breast 3.36% | HCT-116 colon -76.3% | HCC-2998 colon -62.8% | KM12 colon -54.8%

C#C[C@@]1(O)[C@@H](CO)O[C@@H](n2cc(Cl)c3c(N)ncnc32)[C@@H]1O
active: BT-549 breast -32.9% | MDA-MB-435 melanoma -12.3% | SW-620 colon 2.67% | MCF7 breast -40.6% | HCT-116 colon 4.58% | HCC-2998 colon -33.8% | KM12 colon 1.42%

CNc1cccc2c1C(=O)c1cccc(N)c1C2=O
inactive: BT-549 breast 30.8% | MDA-MB-435 melanoma 36.1% | SW-620 colon 63.1% | MCF7 breast 25% | HCT-116 colon 31.5% | HCC-2998 colon 93.9% | KM12 colon 35.8%

Oc1ccc(CNNc2ccnc3c(O)cccc23)c2cccnc12
inactive: BT-549 breast 37.1% | MDA-MB-435 melanoma 38.1% | SW-620 colon 27.9% | MCF7 breast 11.2% | HCT-116 colon 27.3% | HCC-2998 colon 35.7% | KM12 colon 22.9%

O=S(=O)(Nc1nccs1)c1ccc(Nc2nc(-c3ccncc3)cs2)cc1
inactive: BT-549 breast 125% | MDA-MB-435 melanoma 112% | SW-620 colon 98.1% | MCF7 breast 94.3% | HCT-116 colon 93.8% | HCC-2998 colon 120% | KM12 colon 105%

Cc1[nH]c2ncnc(Oc3ccc(NC(=O)Nc4ccc(Cl)c(C(F)(F)F)c4)cc3)c2c1C
inactive: BT-549 breast 79.4% | MDA-MB-435 melanoma 45.4% | SW-620 colon 77.9% | MCF7 breast 31.6% | HCT-116 colon 42.4% | HCC-2998 colon 60.5% | KM12 colon 27.3%

C#C[C@@]1(O)[C@@H](CO)O[C@@H](n2cc(Br)c3c(N)ncnc32)[C@@H]1O
inactive: MDA-MB-435 melanoma 14.6%
active: BT-549 breast -45.5% | SW-620 colon -0.395% | MCF7 breast -18.4% | HCT-116 colon 3.16% | HCC-2998 colon -22% | KM12 colon 8.07%

C=C1C(=O)O[C@H]2[C@H]1CC/C(COC(=O)CCCCC(=O)OC/C1=C/CC[C@@]3(C)O[C@H]3[C@H]3OC(=O)C(=C)[C@@H]3CC1)=C\CC[C@@]1(C)O[C@@H]21
inactive: BT-549 breast 61.1% | MDA-MB-435 melanoma 56.2% | SW-620 colon 25.1% | MCF7 breast 21.3% | HCC-2998 colon 100% | KM12 colon 90.6%
active: HCT-116 colon 3.28%

COc1cc2nc3c(=O)n(-c4ccc(C#N)cc4)cnn3c(=O)c2cc1OC
inactive: BT-549 breast 102% | MDA-MB-435 melanoma 98.5% | SW-620 colon 95.3% | MCF7 breast 103% | HCT-116 colon 101% | HCC-2998 colon 97% | KM12 colon 91.7%

Cc1c(Br)cccc1NC(=O)c1sc2nc3c(cc2c1N)CN(Cc1ccccc1)CC3
inactive: BT-549 breast 29.3% | SW-620 colon 18.4% | MCF7 breast 14.9% | HCT-116 colon 16.8% | HCC-2998 colon 41.1% | KM12 colon 23.5%
active: MDA-MB-435 melanoma -42.9%

COc1cccc(NC(=O)Nc2ccc(Nc3ncnc4[nH]c(C)c(C)c34)cc2)c1
inactive: BT-549 breast 97.7% | MDA-MB-435 melanoma 102% | SW-620 colon 110% | MCF7 breast 91.1% | HCT-116 colon 116% | HCC-2998 colon 115% | KM12 colon 70.6%

COc1ccc2nc(-c3ccc(Cl)cc3)cc(-c3nnc(SCC(=O)Nc4ccc(/C(C)=N\O)cc4)o3)c2c1
active: SW-620 colon 3.98% | MCF7 breast 7.93% | HCT-116 colon 2.59%
inactive: BT-549 breast 25.4% | MDA-MB-435 melanoma 16.4% | HCC-2998 colon 82% | KM12 colon 30.9%

COc1ccc(/C=C/C(=O)Nc2ncnc3nc[nH]c23)cc1
inactive: BT-549 breast 103% | MDA-MB-435 melanoma 91.1% | SW-620 colon 110% | MCF7 breast 78.9% | HCT-116 colon 101% | HCC-2998 colon 111% | KM12 colon 95.8%

Cc1cc(C)n(-c2nc(-c3cccs3)c(C#N)c(=O)[nH]2)n1
inactive: BT-549 breast 83% | MDA-MB-435 melanoma 95.2% | SW-620 colon 102% | MCF7 breast 89.8% | HCT-116 colon 85.1% | HCC-2998 colon 96.7% | KM12 colon 97.9%

CCN1CCN(Cc2ccc(NC(=O)c3cccc(C#Cc4cccc5[nH]nc(N)c45)c3)cc2C(F)(F)F)CC1
active: BT-549 breast 3.52% | MDA-MB-435 melanoma -91.2% | SW-620 colon -76% | MCF7 breast -77.8% | HCT-116 colon -96.5% | HCC-2998 colon -87.4% | KM12 colon -75%

O=C(Nc1nc(-c2ccccc2)cs1)c1cc(-c2ccc(Br)cc2)nc2ccccc12
inactive: BT-549 breast 60.3% | MDA-MB-435 melanoma 77.2% | SW-620 colon 51.6% | MCF7 breast 37.6% | HCT-116 colon 27.5% | HCC-2998 colon 87.7% | KM12 colon 67%

O=C1NN(c2ccccc2)C(c2ccc3c(c2)OCO3)N2CCC[C@@H]12 (some centres not stated)
inactive: BT-549 breast 114% | MDA-MB-435 melanoma 105% | SW-620 colon 105% | MCF7 breast 87.5% | HCT-116 colon 94.3% | HCC-2998 colon 82.2% | KM12 colon 98.8%

CCN(CC)CC#CCOC(=O)[C@]1(C)CCC[C@]2(C)[C@H]3C[C@H]4C(C(C)C)=C[C@]3(CC[C@H]21)[C@@H]1C(=O)CCC(=O)[C@@H]14
inactive: BT-549 breast 63.7% | MDA-MB-435 melanoma 74% | SW-620 colon 55.1% | MCF7 breast 25.1% | HCT-116 colon 35.8% | HCC-2998 colon 75% | KM12 colon 51.9%

Cn1c2c(c3ccc(-c4ccn[nH]4)cc3c1=O)C(=O)c1ccccc1-2
active: MCF7 breast 9.04%
inactive: BT-549 breast 50.5% | MDA-MB-435 melanoma 77.6% | SW-620 colon 31.1% | HCC-2998 colon 79.8% | KM12 colon 15.7%

O=C(Nc1cc(=O)[nH]c(=O)[nH]1)C(Cl)Cl
inactive: BT-549 breast 107% | MDA-MB-435 melanoma 110% | SW-620 colon 100% | MCF7 breast 97.1% | HCT-116 colon 107% | HCC-2998 colon 92.4% | KM12 colon 107%

COc1ccccc1N1CCN(CCCOc2ccc(C(=O)/C=C3/C(=O)Nc4ccccc43)cc2)CC1
inactive: BT-549 breast 68.1% | MDA-MB-435 melanoma 73% | SW-620 colon 70.6% | MCF7 breast 49.7% | HCT-116 colon 34.4% | HCC-2998 colon 60.2% | KM12 colon 59.4%

O=C(NCc1ccccc1)c1ccc2c(c1)NC(=O)[C@@H]1CCCN21
inactive: BT-549 breast 110% | MDA-MB-435 melanoma 99.6% | SW-620 colon 96.4% | MCF7 breast 85.4% | HCT-116 colon 105% | HCC-2998 colon 88% | KM12 colon 84%

O=c1[nH]nc(-c2ccccc2)c2sc(NC(=S)Nc3ccc(Cl)cc3)nc12
inactive: BT-549 breast 92.6% | MDA-MB-435 melanoma 103% | SW-620 colon 98.1% | MCF7 breast 74.9% | HCT-116 colon 87.8% | HCC-2998 colon 107% | KM12 colon 90%

COc1cc(C(C)c2ccc3c(ccn3C)c2)cc(OC)c1OC (configuration not stated)
active: MDA-MB-435 melanoma -40.6%
inactive: BT-549 breast 12.7% | SW-620 colon 28% | MCF7 breast 14.6% | HCC-2998 colon 23.4%

CCCCCOC(=O)c1ccccc1O
inactive: BT-549 breast 93.4% | MDA-MB-435 melanoma 102% | SW-620 colon 105% | MCF7 breast 87.6% | HCC-2998 colon 109% | KM12 colon 105%

COc1ccc(C(=S)c2cc(OC)c(OC)c(OC)c2)cc1OC(=O)CCl
inactive: BT-549 breast 12.1% | SW-620 colon 29.5% | MCF7 breast 15% | HCC-2998 colon 31.2% | KM12 colon 13.9%
active: MDA-MB-435 melanoma -8.11% | HCT-116 colon 9.73%

COC(=O)/C=C1\SC(=Nc2cccc(OC)c2)N(CCc2c[nH]c3ccccc23)C1=O
inactive: BT-549 breast 52.3% | MDA-MB-435 melanoma 62.5% | SW-620 colon 78.2% | MCF7 breast 25.8% | HCT-116 colon 50.1% | HCC-2998 colon 97% | KM12 colon 48.3%

C#C[C@@]1(O)[C@@H](CO)O[C@@H](n2cc(F)c3c(N)ncnc32)[C@@H]1O
inactive: KM12 colon 10.2%
active: BT-549 breast -23.9% | MDA-MB-435 melanoma 1.49% | SW-620 colon 1.66% | MCF7 breast 2.03% | HCT-116 colon 1.44% | HCC-2998 colon -27.2%

COc1ccccc1-c1ccc2nc(NC(=O)Nc3cc(C(F)(F)F)cc(C(F)(F)F)c3)sc2c1
active: MCF7 breast 4.1%
inactive: BT-549 breast 13.2% | MDA-MB-435 melanoma 10.9% | SW-620 colon 11.9% | HCC-2998 colon 11.8%

CC(=O)Oc1c2c(nc3c1c1ccccc1n3Cc1ccccc1)-c1ccccc1C2
inactive: BT-549 breast 104% | MDA-MB-435 melanoma 98.2% | SW-620 colon 98.8% | MCF7 breast 51.1% | HCC-2998 colon 87.9% | KM12 colon 88.7%

COc1ccc(-c2nc(C#N)c(NCC(c3ccc(Cl)cc3)N3CCCCC3)o2)cc1 (configuration not stated)
inactive: BT-549 breast 106% | MDA-MB-435 melanoma 77.1% | SW-620 colon 97.5% | MCF7 breast 80.6% | HCT-116 colon 80.5% | HCC-2998 colon 107% | KM12 colon 84.9%

N#Cc1c(NC(=O)c2cccs2)[n+]([O-])c2cc(C(F)(F)F)ccc2[n+]1[O-]
inactive: BT-549 breast 93.9% | MDA-MB-435 melanoma 106% | SW-620 colon 89% | MCF7 breast 98.7% | HCC-2998 colon 99.2% | KM12 colon 108%

COc1cc(NC(=O)COc2cc(C)nc3ccc(OC)cc23)cc(OC)c1
inactive: BT-549 breast 85.5% | MDA-MB-435 melanoma 100% | SW-620 colon 99.7% | MCF7 breast 86.8% | HCT-116 colon 90.2% | HCC-2998 colon 101% | KM12 colon 96.8%
